From PubChem BioAssay (NCATS)
Records with an inconclusive call do not appear. Activity calls are given as the source filed them. Unless noted, the call rests on the fitted dose curve; in most records, active means well fitted curve in the direction sought with a large enough effect; inconclusive means small, poorly fitted or top-dose-only effect, or another doubt; inactive means no such curve, though single readings can be large; an effect the other way counts as inactive or inconclusive.

Columns and labels:
[1] = target: Arylsulfatase A (Homo sapiens) (UniProt P15289); test: qHTS screen for enhancers of Arylsulfatase A (ASA1): LOPAC Validation Assay (AID 720538)
Chain of Arylsulfatase A (Homo sapiens) (P15289 whole entry, looked up): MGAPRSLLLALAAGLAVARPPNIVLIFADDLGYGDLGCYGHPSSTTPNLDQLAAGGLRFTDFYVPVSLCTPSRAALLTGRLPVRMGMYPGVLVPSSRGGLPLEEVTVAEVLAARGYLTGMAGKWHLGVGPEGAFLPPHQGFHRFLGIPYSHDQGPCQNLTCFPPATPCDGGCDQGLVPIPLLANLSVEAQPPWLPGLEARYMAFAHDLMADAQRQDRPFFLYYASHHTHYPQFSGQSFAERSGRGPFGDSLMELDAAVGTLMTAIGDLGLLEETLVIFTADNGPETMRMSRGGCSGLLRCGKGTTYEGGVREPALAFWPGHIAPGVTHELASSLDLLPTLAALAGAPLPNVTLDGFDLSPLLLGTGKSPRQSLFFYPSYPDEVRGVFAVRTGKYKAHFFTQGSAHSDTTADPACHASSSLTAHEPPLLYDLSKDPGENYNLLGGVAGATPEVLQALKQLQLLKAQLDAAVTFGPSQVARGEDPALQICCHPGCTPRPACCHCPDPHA
How it was run: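 SV40-transformed fibroblasts from an MLD patient (ASA-I179S) were treated with compound for 48 h at 37 C. They were then lysed with 0.5 mM pNCS substrate (final) for 14 h at room temperature and stopped with NaOH; signal read by fluorescence (Ex 525/Em 598 nm), with increase denoting enhanced activity.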

[2] = qHTS for compounds that reverse cellular toxicity of Amyloid beta (A-beta) peptide in yeast: LOPAC Validation Assay (AID 720559); settings: Potency: rescue of growth toxicity;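 further: plate controls were DMSO for no effect and equimolar ferric chloride plus clioquinol rescue for full effect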
How it was run: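 Yeast expressing toxic A-beta grown with pinned compounds at 30 C for 48 hr. Growth measured as absorbance at 600 nm; data normalized to DMSO and to an equimolar FeCl3/clioquinol mixture as positive control.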

[3] = qHTS for Activators of Parkin Expression: LOPAC Validation Assay (NLuc Reporter) (AID 720572;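 further: 0% = DMSO and 100% = positive control compound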)
How it was run: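 Cells harboring the Parkin-promoter coincidence reporter were treated for 24 h at seven concentrations. NLuc output was measured sequentially after the FLuc channel and scaled between DMSO and positive control values.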

[4] = qHTS for Activators of Parkin Expression: LOPAC Validation Assay (FLuc Reporter) (AID 720573;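 further: 0% = DMSO and 100% = positive control compounds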)
How it was run: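 Neuronal cell line stably expressing FLuc/NLuc coincidence reporter under the Parkin promoter, 1,500 cells/well, dosed 24 h after seeding in 7-point series for 24 h at 37 C. FLuc luminescence read; normalized to DMSO and positive control (100%).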

[5] = target: T1, Hexokinase-4 (Homo sapiens) + Glucokinase regulatory protein (Homo sapiens) (UniProt P35557+Q14397); test: qHTS assay for inhibitors of recombinant human GCK-GKRP interaction: Diaphorase-coupled assay (AID 743205)
T1 sequence (P35557 whole entry, looked up): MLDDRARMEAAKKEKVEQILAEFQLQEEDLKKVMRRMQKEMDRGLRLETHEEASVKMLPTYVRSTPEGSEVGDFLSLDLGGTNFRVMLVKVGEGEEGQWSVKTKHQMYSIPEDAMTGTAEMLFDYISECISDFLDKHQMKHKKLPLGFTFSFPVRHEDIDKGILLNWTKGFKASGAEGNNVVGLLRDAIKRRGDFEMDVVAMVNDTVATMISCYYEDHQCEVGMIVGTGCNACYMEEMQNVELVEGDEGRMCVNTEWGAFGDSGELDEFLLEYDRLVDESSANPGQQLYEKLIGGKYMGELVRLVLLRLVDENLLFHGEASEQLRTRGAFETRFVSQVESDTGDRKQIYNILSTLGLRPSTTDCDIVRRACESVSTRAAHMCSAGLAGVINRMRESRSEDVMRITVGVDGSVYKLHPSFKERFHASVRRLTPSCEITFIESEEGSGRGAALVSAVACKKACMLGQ
T1 sequence (Q14397 whole entry, looked up): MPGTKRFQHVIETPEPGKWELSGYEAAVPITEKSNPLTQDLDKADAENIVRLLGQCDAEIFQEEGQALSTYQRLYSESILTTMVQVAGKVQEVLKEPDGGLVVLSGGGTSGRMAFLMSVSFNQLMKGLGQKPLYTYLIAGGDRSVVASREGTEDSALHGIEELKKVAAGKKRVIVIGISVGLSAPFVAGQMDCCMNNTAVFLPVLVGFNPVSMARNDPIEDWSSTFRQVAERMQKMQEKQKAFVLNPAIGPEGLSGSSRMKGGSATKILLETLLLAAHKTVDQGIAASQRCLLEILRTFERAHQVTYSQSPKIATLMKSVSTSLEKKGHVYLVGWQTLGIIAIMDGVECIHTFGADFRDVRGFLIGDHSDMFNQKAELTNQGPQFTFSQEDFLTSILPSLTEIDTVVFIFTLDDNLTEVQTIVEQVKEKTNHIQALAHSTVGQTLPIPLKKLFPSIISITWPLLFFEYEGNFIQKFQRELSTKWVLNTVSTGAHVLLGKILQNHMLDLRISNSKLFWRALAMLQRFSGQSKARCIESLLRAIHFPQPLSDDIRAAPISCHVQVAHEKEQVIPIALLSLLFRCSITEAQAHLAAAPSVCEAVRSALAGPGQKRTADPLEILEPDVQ
How it was run: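 Compounds pre-incubated 20 min with substrate, then 10 nM GST-GCK with 10 nM FLAG-GKRP added. GCK activity coupled via G6PDH and diaphorase to resorufin (5 mM glucose, 0.4 mM ATP, 0.15 mM NADP+, pH 7.6), read kinetically over 30 minutes at Ex 525/Em 590 nm.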

[6] = target: T1, Hexokinase-4 (Homo sapiens) + Glucokinase regulatory protein (Homo sapiens); test: qHTS assay for inhibitors of recombinant human GCK-GKRP interaction: ADP-Glo assay (AID 743206);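 further: plate controls were DMSO plus enzyme for no effect and no enzyme for full effect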
How it was run: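 Pin-transferred compounds meet a 15 nM GST-GCK/15 nM FLAG-GKRP/2 uM S6P mix (dispense concentrations). ATP is then added to 0.4 mM final with 5 mM glucose, and the reaction runs 60 min at room temperature. ADP is quantified luminescently.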

[7] = target: T1, Hexokinase-4 (Homo sapiens) + Glucokinase regulatory protein (Homo sapiens); test: qHTS assay for inhibitors of recombinant human GCK-GKRP interaction: HTRF assay (AID 743207);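 further: 0% = DMSO with GCK present and -100% = DMSO wells lacking GCK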
How it was run: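 HTRF binding of 5 nM GST-GCK and 5 nM FLAG-GKRP with 2 uM S6P in pH 7.1 Hepes buffer (MgCl2, KCl, DTT, Tween 20, BSA). Anti-FLAG XL665 and anti-GST donor added, 60 min at room temperature; 665/615 nm read, normalized to with- and without-GCK controls.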

[8] = qHTS Assay for Identifying Gametocytocidal Compounds (AID 743244); further: potency means the concentration at half of the fitted maximal effect;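 on max response: on the % scale 0 is the no-effect control and ±100 the full control effect; actives lower the fluorescent signal which means gametocytes are killed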; settings: P. falciparum 3D7 stage III-V gametocytes, alamarBlue, 72 h; max response: stronger effect = lower value
How it was run: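 Stage III–V gametocytes of P. falciparum 3D7 were seeded at 20,000 cells/well onto pre-dispensed compounds. After 72 h, 37 °C, 5% CO2, alamarBlue was added for another 24 h.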

[9] = qHTS profiling of the MIPE4 collection as inhibitors of Plasmodium falciparum (3D7) proliferation (AID 743344; call rule not given here;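 further: scaled between DMSO vehicle wells and 0.29 µM artemisinin as full inhibition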); settings: P. falciparum 3D7 in erythrocytes, SYBR Green DNA fluorescence, 72 h; at 28.5 µM (top of the series)
How it was run: (§1)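 Parasite DNA was quantified by SYBR Green I fluorescence (ex 485, em 535 nm) after overnight lysis in saponin/Triton buffer at room temperature. Cultures at 0.3% parasitemia and 2.5% hematocrit were first exposed to compound for 72 h at 37 C; signals were normalised to artemisinin (0.29 uM) and vehicle wells.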

[10] = qHTS profiling of the MIPE4 collection as inhibitors of Plasmodium falciparum (DD2) proliferation (AID 743345; call rule not given here); settings: P. falciparum Dd2 in erythrocytes, SYBR Green DNA, 72 h; at 28.5 µM (top of the series)
How it was run: as §1

[11] = qHTS profiling of the MIPE4 collection as inhibitors of Plasmodium falciparum (DD2) proliferation (Rep 2) (AID 743346; call rule not given here); settings: P. falciparum Dd2 in erythrocytes, SYBR Green DNA, 72 h; at 28.5 µM (top of the series)
How it was run: as §1

[12] = qHTS profiling of the MIPE4 collection as inhibitors of Plasmodium falciparum (HB3) proliferation (AID 743347; call rule not given here;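 further: plate controls were DMSO vehicle wells for no effect and artemisinin wells for full effect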); settings: P. falciparum HB3 in erythrocytes, SYBR Green DNA, 72 h; at 28.5 µM (top of the series)
How it was run: as §1

[13] = qHTS profiling for inhibitors of Plasmodium falciparum (3D7) proliferation (AID 743322);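 further: infected erythrocytes exposed to compound for 72 h before lysis; 100% = DMSO vehicle wells and 0% = 0.29 µM artemisinin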; settings: P. falciparum 3D7 proliferation; at 28.7 µM (top of the series) unless noted
How it was run: as §1

[14] = qHTS profiling for inhibitors of Plasmodium falciparum (DD2) proliferation (AID 743323; call rule not given here); settings: lower = more inhibition; at 28.7 µM (top of the series) unless noted
How it was run: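 1536-well qHTS; infected RBCs 0.3% parasitemia/2.5% Hct final; cpd 72 h 37 C 5% CO2; lysis buffer + SYBR Green I, o/n RT dark; FI 485/535; norm. to 0.29 uM artemisinin and DMSO, plate-stack corrected.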

[15] = qHTS profiling for inhibitors of Plasmodium falciparum (HB3) proliferation (AID 743324); settings: Plasmodium falciparum HB3 blood-stage proliferation; at 28.7 µM (top of the series) unless noted;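 further: 100% = DMSO vehicle wells and 0% = artemisinin-treated control wells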
How it was run: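 SYBR Green fluorescence (485 ex/535 em) of lysed cultures, incubated overnight at room temperature in the dark, quantifies parasite DNA. Infected erythrocytes at 0.3% parasitemia and 2.5% hematocrit were exposed 72 h; values normalized to DMSO and 0.29 uM artemisinin controls.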

O=[N+]([O-])c1ccc2c(c1)S(=O)(=O)C=C2
inactive: Potency [1] | Potency [2] | Potency [3] | Potency [4] | outcome [5] | Potency [6] | Potency [7]

O=C(CCCCCN1CCN(c2ccccc2-c2ccccc2)CC1)NC1CCCc2ccccc21 (centres undefined)
inactive: Potency [1] | Potency [2] | Potency [3] | Potency [4] | outcome [5] | Potency [6]

NCCNC(=O)c1ncsc1-c1cccc(F)c1
inactive: Potency [1] | Potency [2] | Potency [3] | Potency [4] | outcome [5] | Potency [6] | Potency [7] | max response [8] 3.56%

CCCCC/C=C\CC(O)/C=C/c1cccc(CC(O)CCCCO)n1 (centres undefined)
inactive: Potency [1] | Potency [2] | Potency [3] | Potency [4] | outcome [5] | Potency [6] | Potency [7]

O=P(O)(O)C(Cl)(Cl)P(=O)(O)O
inactive: Potency [1] | Potency [2] | Potency [3] | Potency [4] | outcome [5] | Potency [6] | Potency [7]

CC(C)(C)c1ccc(S(=O)(=O)/C=C/C#N)cc1
inactive: Potency [1] | Potency [2] | Potency [3] | Potency [4] | outcome [5] | Potency [6] | Potency [7]

CCCCCCCCCCCCCCCCCCNC(=O)OCC(COP(=O)([O-])OCC[n+]1ccsc1)OC (centres undefined)
inactive: Potency [1] | Potency [2] | Potency [3] | Potency [4] | outcome [5] | Potency [6] | Potency [7]

CSc1nc(N)c2ncn([C@@H]3O[C@H](COP(=O)(O)OP(=O)(O)OP(=O)(O)O)[C@@H](O)[C@H]3O)c2n1
inactive: Potency [1] | Potency [2] | Potency [3] | Potency [4] | outcome [5] | Potency [6] | Potency [7]

Clc1ccc(N2CCN(Cc3c[nH]c4ncccc34)CC2)cc1
inactive: Potency [1] | Potency [2] | Potency [3] | Potency [4] | outcome [5] | Potency [6] | Potency [7]

CN1C2CCC1CC(OC(=O)C(O)c1ccccc1)C2 (centres undefined)
inactive: Potency [1] | Potency [2] | Potency [3] | Potency [4] | outcome [5] | Potency [6] | Potency [7] | max response [8] 30%

N=c1ccn2c(n1)O[C@H]1[C@H](O)[C@@H](CO)O[C@H]12
inactive: Potency [1] | Potency [2] | Potency [3] | Potency [4] | outcome [5] | Potency [6] | Potency [7] | max response [8] 8.89%

Fc1ccc(C(OCCCc2cnc[nH]2)c2ccc(F)cc2)cc1
inactive: Potency [1] | Potency [2] | Potency [3] | Potency [4] | outcome [5] | Potency [6] | Potency [7]

COc1ccc2c(c1)CCC1C2CC[C@@]2(C)C1CC[C@@H]2NCCCCCCN1C(=O)CCC1=O (some centres undefined)
inactive: Potency [1] | Potency [2] | Potency [3] | Potency [4] | outcome [5] | Potency [6]

O=C(O)CC1CCCc2ccccc2C1O (centres undefined)
inactive: Potency [1] | Potency [2] | Potency [3] | Potency [4] | outcome [5] | Potency [6] | Potency [7]

CC(C)NC[C@@H](O)c1ccc(O)c(O)c1
inactive: Potency [1] | Potency [2] | Potency [3] | Potency [4] | outcome [5] | Potency [6] | Potency [7] | max response [8] 19.2%

S=C(S)OC1CC2CC1C1CCCC21 (centres undefined)
inactive: Potency [1] | Potency [2] | Potency [3] | Potency [4] | outcome [5] | Potency [6] | Potency [7] | max response [8] 22.6%

CC(=O)N[C@H](C(=O)O)C(C)(C)SN=O
inactive: Potency [1] | Potency [2] | Potency [3] | Potency [4] | outcome [5] | Potency [6] | Potency [7] | max response [8] 7.76%

C[N+](C)(CCCCCC[N+](C)(C)CCCN1C(=O)c2cccc3cccc(c23)C1=O)CCCN1C(=O)c2cccc3cccc(c23)C1=O
6.76%: parasite growth, % of control (lower = inhibition) [11]
inactive: Potency [1] | Potency [2] | Potency [3] | Potency [4] | outcome [5] | Potency [6] | Potency [7] | max response [8] -6.11%
4.26%: growth, % of control [12]
5.17%: parasite growth remaining, % of DMSO control (lower = more inhibition) [10]
5.01%: parasite growth, % of DMSO control [9]

N[C@@H](CC(=O)O)C(=O)O
inactive: Potency [1] | Potency [2] | Potency [3] | Potency [4] | outcome [5] | Potency [6] | Potency [7] | max response [8] 20.5%

C=C[C@@H]1CN2CC[C@@H]1C[C@H]2[C@H](O)c1ccnc2ccc(OC)cc12
active: Potency [8] 296 nM
9.34%: parasite growth remaining, % of DMSO control (lower = more inhibition) [10]
1.73%: activity, percent of control [14]
1.02%: remaining proliferation (% of control), lower = more inhibition [15]
5.53%: growth, % of control [12]
20.6%: parasite growth, % of control (lower = inhibition) [11]
inactive: Potency [1] | Potency [2] | Potency [3] | Potency [4] | outcome [5] | Potency [6] | Potency [7]
0.99%: remaining parasite growth % (stronger effect = lower value) [13]
6.67%: parasite growth, % of DMSO control [9]

CO/S(=N\S(=O)(=O)c1ccc(Cl)cc1)c1ccc([N+](=O)[O-])cc1 (centres undefined)
inactive: Potency [1] | Potency [2] | Potency [3] | Potency [4] | outcome [5] | Potency [6] | Potency [7] | max response [8] 19.6%

CCCCCCCCCCCCCCCCCC(=O)OC(CC(=O)O)C[N+](C)(C)C (centres undefined)
inactive: Potency [1] | Potency [2] | Potency [3] | Potency [4] | outcome [5] | Potency [6] | Potency [7] | max response [8] -2.89%
